Measurements taken from PubChem BioAssay (NCATS).
Records with an inconclusive call do not appear. Unmarked numbers belong to inactive results. Calls follow the shape of the dose curve; as a rule, active = well fitted cell-killing curve with a large enough effect; inconclusive = small, poorly fitted or top-dose-only effect, or effect the other way; inactive = flat fitted curve, though single readings scatter.

These compounds were tested on CAOV3 (assay: Primary qHTS to identify gynecologic anti-cancer compounds using libraries of approved drugs and bioactive compounds (AID 1345084; also: nearly all actives have a fitted effect of over 55% in size)). Conditions: Gynecologic cancer cell panel viability, ATPlite luminescence, 48 h; series mostly up to 57.5 µM; activity change, negative = cytotoxicity: at the top concentration.
Summary of the method: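 Measured: luminescence after ATPlite addition (15 min, RT). Exposure: 48 h, 37 C, 5% CO2.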
% is scaled to controls: 0 for no effect and ±100 for the full control effect.

Row | Compound | activity change, negative = cytotoxicity
1 | C[C@]12CC[C@@H]3c4ccc(O)c(O)c4CC[C@H]3[C@@H]1CCC2=O | -17.3%
2 | O=C(Nc1ccccc1)c1ccc(Nc2nnc(-c3ccc(O)cc3)c3ccccc23)cc1 | 0.358%
3 | CC1(NC(=O)c2ccc(C#Cc3cccc(F)c3)cn2)COC1 | 29.3%
4 | COc1ccc(S(=O)(=O)N2CCC[C@H]2C(=O)Nc2cc(C)cc(C)c2)cc1 | 2.77%
5 | COc1cc(C2OC(c3ccc(OC)c(OC)c3)C(C)C2C)ccc1O (stereo unspecified) | -6.09% [at 38.5 µM]
6 | C#CCCCn1cc(-c2cccc3c2N[C@H](C)CC(=O)N3)cn1 | -4.55%
7 | CC(=O)O[C@@H]1[C@@H](O)[C@H](O[C@@H]2[C@@H](O)[C@@H](O)[C@H](O[C@H]3[C@H](O[C@H]4[C@H](O[C@H]5CC[C@@]6(C)C(CC[C@]7(C)C6CC=C6[C@@H]8CC(C)(C)CC[C@]8(C(=O)O)CC[C@]67C)[C@]5(C)CO)O[C@H](CO)[C@@H](O)[C@@H]4O)OC[C@@H](O)[C@@H]3O)O[C@H]2C)OC[C@H]1O (stereo partly specified) | 10.9% [at 11.6 µM]
8 | CCC/C=C/C(=O)O[C@H]1CC(C)(C)CC2[C@@]13[C@H](O)C[C@]1(C)[C@@]2(CCC2[C@@]4(C)CC[C@H](O[C@@H]5O[C@H](C(=O)O)[C@@H](O)[C@H](O[C@@H]6O[C@H](CO)[C@H](O)[C@H](O)[C@H]6O[C@@H]6O[C@@H](C)[C@H](O)[C@@H](O)[C@H]6O[C@@H]6OC[C@](O)(CO)[C@H]6O)[C@H]5O[C@@H]5O[C@H](CO)[C@H](O)[C@H](O)[C@H]5O)C(C)(C)C4CC[C@]21C)O[C@H]3O (stereo partly specified) | -15.9% [at 6.55 µM]
9 | Cc1ccc(-c2ncc[nH]2)cc1NC(=O)c1ccc(OCc2ccccn2)cc1 | -2.06%
10 | COc1cc(CCc2ccc(OCC=C(C)C)cc2)cc(OC)c1OC | -12.2% [at 38.5 µM]
11 | CNC(=O)COC(=O)N1CCC(CCc2ccc(Cl)cc2)CC1 | 10.7%
12 | COC1C=C(C)C(O)(CO)C2(C)CCCC(C)(C)C12 (stereo unspecified) | 6.99%
13 | O=C(O)c1ccc(S(=O)(=O)N(Cc2ccc(OC(F)(F)F)cc2)c2ncc(C(F)(F)F)cc2Cl)cc1 | 14.6%
14 | C=C(C)C(=O)O[C@H]1[C@H]2C(=C)C(=O)O[C@@H]2/C=C(\CO)CC/C=C(/C=O)[C@@H]1O | -19% [at 38.5 µM]
15 | C=C[C@]1(C)C[C@H](O)[C@H]2C(=C)C(=O)O[C@@H]2[C@H]1C(=C)CO | -2.39%
16 | COC(=O)c1ccnc(-c2cc(C(=O)Nc3ccc(C4(N)CC4)cc3)ccn2)c1 | 7.19%
17 | O=C(Nc1ccc2[nH]c(=O)oc2c1)C(=O)N1CCC(Cc2ccc(F)cc2)CC1 | 8.05%
18 | O=C(Nc1cccnn1)N1CCN(c2nccc(-c3ccc(F)c(F)c3)n2)CC1 | 19.9% [at 116 µM]
19 | O=C(Nc1cc(C(F)(F)F)ccc1N1CCCCC1)c1ccncc1 | 1.67%
20 | CCC/C=C/C=C/C1CC(O)C2(O)C(=O)OCC12 (stereo unspecified) | 10.6%
21 | C[C@H]1CC[C@@]2(OC1)O[C@H]1CC3[C@@H]4CC[C@@H]5C[C@@H](O[C@@H]6O[C@H](CO)[C@@H](O[C@@H]7O[C@H](CO[C@@H]8OC[C@@H](O)[C@H](O)[C@H]8O)[C@@H](O[C@@H]8O[C@H](CO)[C@H](O)[C@H](O)[C@H]8O)[C@H](O)[C@H]7O)[C@H](O)[C@H]6O)CC[C@]5(C)C4CC[C@]3(C)[C@H]1[C@@H]2C (stereo partly specified) | 0.154% [at 11.6 µM]
22 | CC(C)(C)c1ccc(C(=O)Nc2cc(Cl)c(Br)cc2C(=O)O)cc1 | -0.374%
23 | C=C1CCC2C(C)(C)CCCC2(C)C1CC/C(C)=C\CO (stereo unspecified) | 5.25%
24 | CCCCCc1ccc(/C=C/C(=O)Nc2cc(Cl)ccc2C(=O)O)cc1 | 13.7%
25 | O=C(N[C@H](Cc1cscn1)C(=O)N[C@@H](CC1CCCCC1)[C@@H](O)[C@@H](O)C1CC1)c1nc2ccccc2[nH]1 | 0.428%
26 | O=C(Nc1nnc(-c2ccc3c(c2)OCCO3)o1)C1CCCCC1 | -27.6%
